Here are results for 40 compounds from PubChem BioAssay (NCI).

This is part of a sample that, as a whole, favours compounds with a hit. Of some 79,000 tested, about 15% had one in any assay. Activity calls are given as the source filed them. Cut-off read from the data, not from the text of the source: active = growth inhibition above about 70%; inactive = the rest.

A short description of one assay: NCI Yeast Anticancer Drug Screen. Data for the rad50 strain (AID 155).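 Note: 0% = growth of vehicle-only cultures of the same strain.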 To be noted: S. cerevisiae rad50 strain growth inhibition; at 50.0 µM; stronger effect = higher value. The gist of the method:
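A DNA repair-deficient yeast mutant serves as the test organism; compound-induced growth inhibition is calculated against vehicle-treated cells.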
Turning to `CN(C)NC(=O)Nc1cccc2ccccc12`, the growth inhibition was -25.2% (inactive).

As for `CCN(CC)CCCC(C)n1c(-c2ccc(OC)cc2)nc2cc(Cl)ccc21` (stereo not given), the growth inhibition is -0.65% (inactive).

`CCOC(=O)COc1cc2c(cc1C(C)c1ccc(OCc3ccccc3)c(OC)c1)OCO2` (stereo not given): the growth inhibition was -0.95% (inactive).

In the case of `CNC(=O)c1ccccc1Sc1ccccc1`, the growth inhibition was -4.25% (inactive).

Regarding `COc1ccc(-c2nnc(-c3ccc(OC)cc3)nn2)cc1`, the growth inhibition is 1.8% (inactive).

As to `O=C1C(CCCS)C(c2ccccc2)=NN1c1ccccc1` (stereo not given), the growth inhibition is 54.9% (inactive).

For `CCOC(=O)C(C)NCc1ccccc1` (stereo not given), the growth inhibition was 2.15% (inactive).

For the compound `COC(=O)c1c(O)c2c(c3c1OC(C)(C)CC3)OC(C)(C)CC2`, the growth inhibition was -13.3% (inactive).

Consider `CC(C)(C)SC1C(O)C(CO)OC1n1ccc(Nc2ccccc2)nc1=O` (stereo not given), for which the growth inhibition is -17.9% (inactive).

For the compound `C=C1C(=O)O[C@@H]2[C@H]3[C@H](C)C(=O)C=C[C@]3(C)CC[C@@H]12`, the growth inhibition was 21.3% (inactive).

Turning to `COc1cccc(CCNC(=O)Cc2ccccc2CCO)c1`, the growth inhibition was -5.8% (inactive).

Regarding `O=C1CC(O)C2C(=O)c3c(c(Cl)c4ccccc4c3O)C(=O)C2C1` (stereo not given), the growth inhibition was 12.1% (inactive).

As for `O=C(O)CNC1CCCC1`, the growth inhibition was -1.3% (inactive).

On to `Cc1ccc(C(=N)c2ccccc2Cc2cccc3ccccc23)c2ccccc12`, for which the growth inhibition was 12.4% (inactive).

As for `O=C(/C=C\c1ccccc1)Nc1c(Cl)cc(Cl)cc1Cl`, the growth inhibition is 0.65% (inactive).

Regarding `COc1ccc(/C=C2\N=C(c3ccc([N+](=O)[O-])cc3)OC2=O)cc1Br`, the growth inhibition is 29.9% (inactive).

As for `CCOC(=O)C(C=C(C)C)(CC)C(=O)OCC`, the growth inhibition was 2.5% (inactive).

As for `CSc1c(C#N)c(N)n2c1C(=O)N(c1ccccc1)C2=S`, the growth inhibition was -52.7% (inactive).

`CN1CCCCC(C#N)(c2ccccc2)CC1` (stereo not given): the growth inhibition is -5.25% (inactive).

For `Nc1ncc2ncn(C3CCC(CO)O3)c2n1` (stereo not given), the growth inhibition is -6.9% (inactive).

With `O=C(COc1cccc(C(=O)O)c1)Nc1ccccc1`, the growth inhibition is 3.5% (inactive).

`CCCc1c(C)nc2scc(-c3ccccc3)n2c1=O`: the growth inhibition was 38.7% (inactive).

With `CC(=O)OCCn1cnc2c(NCC=C(C)C)ncnc21`, the growth inhibition was -28.4% (inactive).

Take `c1ccc(N2C3Sc4ncccc4C2Sc2ncccc23)cc1`: the growth inhibition was -20.4% (inactive).

On to `COc1nc(NC2OCC(O)C(O)C2O)c(Br)c(=O)n1C` (stereo not given), for which the growth inhibition is 4.9% (inactive).

Regarding `CCN(CC(O)COc1ccc2c(c1)[n+]([O-])nc(N)[n+]2[O-])C(C)=O` (stereo not given), the growth inhibition is 46.5% (inactive).

For `Oc1c(CNCc2ccccc2)cc(CNCc2ccccc2)c(O)c1CNCc1ccccc1`, the growth inhibition was 5.3% (inactive).

Consider `CCCCCO/C=C/CN1CCOCC1`, for which the growth inhibition is 8.85% (inactive).

Turning to `O=C1C2=C(CCCC2)Nc2cccc3ncn1c23`, the growth inhibition was -25.9% (inactive).

`CC(=O)Nc1ccc(S(=O)(=O)CCN2C(=O)c3ccccc3C2=O)cc1`: the growth inhibition was -4.55% (inactive).

Consider `CC(NC(=O)NCCCl)c1cccc2ccccc12` (stereo not given), for which the growth inhibition was -7.25% (inactive).

Take `Cn1c(Cc2ccccc2)c([N+](=O)[O-])c(=O)n(C)c1=O`: the growth inhibition is -0.2% (inactive).

Regarding `CCCCCCCCCCCCCCCCS(=O)(=O)N/N=C(\c1ccc(C(C)C)cc1)N1CCOCC1`, the growth inhibition was 1.3% (inactive).

For the compound `CCOc1cc2c(cc1C(CC)c1ccccc1)OCO2` (stereo not given), the growth inhibition is 6.75% (inactive).

As to `CC(=O)N=C1N(/C=C2\C(=O)Oc3ccccc3C2=O)C(=O)/C(=C/c2ccc3c(c2)OCO3)N1C`, the growth inhibition is 21.6% (inactive).

Take `CCCCC(=O)c1ccc2ccccc2c1O`: the growth inhibition is 6.9% (inactive).

Regarding `CCN(CC)c1ccc(N)cc1`, the growth inhibition was -4.05% (inactive).

As for `Cc1ccc(S(=O)(=O)OC(c2ccccc2)C(F)(F)F)cc1` (stereo not given), the growth inhibition is -4.05% (inactive).

With `COC(=O)c1cccc(C(=O)CC(=O)c2ccccc2)c1`, the growth inhibition was 18.6% (inactive).

In the case of `C(=C\c1ccco1)/c1ccco1`, the growth inhibition is 25.1% (inactive).

The nature of a further assay: NCI Yeast Anticancer Drug Screen. Data for the mec2-1 strain (AID 157). The note with it: S. cerevisiae mec2-1 strain, at 50.0 µM, stronger effect = higher value. In short, it runs like this:
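Growth inhibition is read against vehicle-treated controls after compound exposure of the mec2-1 yeast strain, which is defective in DNA damage repair or cell cycle control.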
Turning to `CN(C)NC(=O)Nc1cccc2ccccc12`, the growth inhibition was -22.3% (inactive).

Regarding `CCN(CC)CCCC(C)n1c(-c2ccc(OC)cc2)nc2cc(Cl)ccc21` (stereo not given), the growth inhibition is 8.5% (inactive).

For the compound `CCOC(=O)COc1cc2c(cc1C(C)c1ccc(OCc3ccccc3)c(OC)c1)OCO2` (stereo not given), the growth inhibition was -7.55% (inactive).

Take `CNC(=O)c1ccccc1Sc1ccccc1`: the growth inhibition was -15.8% (inactive).

In the case of `COc1ccc(-c2nnc(-c3ccc(OC)cc3)nn2)cc1`, the growth inhibition was 15.7% (inactive).

With `O=C1C(CCCS)C(c2ccccc2)=NN1c1ccccc1` (stereo not given), the growth inhibition was 3.9% (inactive).

`CCOC(=O)C(C)NCc1ccccc1` (stereo not given): the growth inhibition was 0.1% (inactive).

As for `COC(=O)c1c(O)c2c(c3c1OC(C)(C)CC3)OC(C)(C)CC2`, the growth inhibition is 0.1% (inactive).

Take `CC(C)(C)SC1C(O)C(CO)OC1n1ccc(Nc2ccccc2)nc1=O` (stereo not given): the growth inhibition is 10.8% (inactive).

In the case of `C=C1C(=O)O[C@@H]2[C@H]3[C@H](C)C(=O)C=C[C@]3(C)CC[C@@H]12`, the growth inhibition was -24.9% (inactive).

For `COc1cccc(CCNC(=O)Cc2ccccc2CCO)c1`, the growth inhibition is -7.8% (inactive).

For the compound `O=C1CC(O)C2C(=O)c3c(c(Cl)c4ccccc4c3O)C(=O)C2C1` (stereo not given), the growth inhibition is 12.4% (inactive).

Turning to `O=C(O)CNC1CCCC1`, the growth inhibition is 3.65% (inactive).

On to `Cc1ccc(C(=N)c2ccccc2Cc2cccc3ccccc23)c2ccccc12`, for which the growth inhibition was -22.1% (inactive).

Turning to `O=C(/C=C\c1ccccc1)Nc1c(Cl)cc(Cl)cc1Cl`, the growth inhibition was 10.5% (inactive).

With `COc1ccc(/C=C2\N=C(c3ccc([N+](=O)[O-])cc3)OC2=O)cc1Br`, the growth inhibition is 21.6% (inactive).

On to `CCOC(=O)C(C=C(C)C)(CC)C(=O)OCC`, for which the growth inhibition was -17% (inactive).

In the case of `CSc1c(C#N)c(N)n2c1C(=O)N(c1ccccc1)C2=S`, the growth inhibition was 25.6% (inactive).

Consider `CN1CCCCC(C#N)(c2ccccc2)CC1` (stereo not given), for which the growth inhibition was 14.1% (inactive).

Consider `Nc1ncc2ncn(C3CCC(CO)O3)c2n1` (stereo not given), for which the growth inhibition is -10.1% (inactive).

Regarding `O=C(COc1cccc(C(=O)O)c1)Nc1ccccc1`, the growth inhibition was 7.9% (inactive).

On to `CCCc1c(C)nc2scc(-c3ccccc3)n2c1=O`, for which the growth inhibition is 16.5% (inactive).

Regarding `CC(=O)OCCn1cnc2c(NCC=C(C)C)ncnc21`, the growth inhibition is -12.4% (inactive).

As to `c1ccc(N2C3Sc4ncccc4C2Sc2ncccc23)cc1`, the growth inhibition is 2.8% (inactive).

Take `COc1nc(NC2OCC(O)C(O)C2O)c(Br)c(=O)n1C` (stereo not given): the growth inhibition was -10.4% (inactive).

On to `CCN(CC(O)COc1ccc2c(c1)[n+]([O-])nc(N)[n+]2[O-])C(C)=O` (stereo not given), for which the growth inhibition was 38% (inactive).

Regarding `Oc1c(CNCc2ccccc2)cc(CNCc2ccccc2)c(O)c1CNCc1ccccc1`, the growth inhibition is 8.85% (inactive).

`CCCCCO/C=C/CN1CCOCC1`: the growth inhibition was 15.2% (inactive).

Regarding `O=C1C2=C(CCCC2)Nc2cccc3ncn1c23`, the growth inhibition is -39% (inactive).

For `CC(=O)Nc1ccc(S(=O)(=O)CCN2C(=O)c3ccccc3C2=O)cc1`, the growth inhibition was -8.85% (inactive).

For the compound `CC(NC(=O)NCCCl)c1cccc2ccccc12` (stereo not given), the growth inhibition was -1.25% (inactive).

In the case of `Cn1c(Cc2ccccc2)c([N+](=O)[O-])c(=O)n(C)c1=O`, the growth inhibition is -5.25% (inactive).

For the compound `CCCCCCCCCCCCCCCCS(=O)(=O)N/N=C(\c1ccc(C(C)C)cc1)N1CCOCC1`, the growth inhibition was -18.4% (inactive).

Regarding `CCOc1cc2c(cc1C(CC)c1ccccc1)OCO2` (stereo not given), the growth inhibition was 12.6% (inactive).

As to `CC(=O)N=C1N(/C=C2\C(=O)Oc3ccccc3C2=O)C(=O)/C(=C/c2ccc3c(c2)OCO3)N1C`, the growth inhibition was -5.55% (inactive).

Consider `CCCCC(=O)c1ccc2ccccc2c1O`, for which the growth inhibition is -6.35% (inactive).

Consider `CCN(CC)c1ccc(N)cc1`, for which the growth inhibition is -9.9% (inactive).

`Cc1ccc(S(=O)(=O)OC(c2ccccc2)C(F)(F)F)cc1` (stereo not given): the growth inhibition was -15.6% (inactive).

`COC(=O)c1cccc(C(=O)CC(=O)c2ccccc2)c1`: the growth inhibition was 12.7% (inactive).

Turning to `C(=C\c1ccco1)/c1ccco1`, the growth inhibition was 11.2% (inactive).
